Nine compounds from ChEMBL document CHEMBL2218924, “A broad activity screen in support of a chemogenomic map for kinase signalling research and drug discovery” (Biochem J, 2013) can be followed below.

Assay [1] concerns the target Dual specificity mitogen-activated protein kinase kinase 1 (Homo sapiens) (UniProt Q02750). The note with it: at 1 µM.
The target is the same in assay [2]. The note with it: at 10 µM.
In assay [3] the target is Maternal embryonic leucine zipper kinase (Homo sapiens) (UniProt Q14680). To be noted: at 1 µM.
For assay [4] the target is unchanged. To be noted: at 10 µM.
Assay [5] deals with Misshapen-like kinase 1 (Homo sapiens) (UniProt Q8N4C8). The note with it: at 1 µM.
Misshapen-like kinase 1 (Homo sapiens), sequence (Q8N4C8 whole entry, looked up): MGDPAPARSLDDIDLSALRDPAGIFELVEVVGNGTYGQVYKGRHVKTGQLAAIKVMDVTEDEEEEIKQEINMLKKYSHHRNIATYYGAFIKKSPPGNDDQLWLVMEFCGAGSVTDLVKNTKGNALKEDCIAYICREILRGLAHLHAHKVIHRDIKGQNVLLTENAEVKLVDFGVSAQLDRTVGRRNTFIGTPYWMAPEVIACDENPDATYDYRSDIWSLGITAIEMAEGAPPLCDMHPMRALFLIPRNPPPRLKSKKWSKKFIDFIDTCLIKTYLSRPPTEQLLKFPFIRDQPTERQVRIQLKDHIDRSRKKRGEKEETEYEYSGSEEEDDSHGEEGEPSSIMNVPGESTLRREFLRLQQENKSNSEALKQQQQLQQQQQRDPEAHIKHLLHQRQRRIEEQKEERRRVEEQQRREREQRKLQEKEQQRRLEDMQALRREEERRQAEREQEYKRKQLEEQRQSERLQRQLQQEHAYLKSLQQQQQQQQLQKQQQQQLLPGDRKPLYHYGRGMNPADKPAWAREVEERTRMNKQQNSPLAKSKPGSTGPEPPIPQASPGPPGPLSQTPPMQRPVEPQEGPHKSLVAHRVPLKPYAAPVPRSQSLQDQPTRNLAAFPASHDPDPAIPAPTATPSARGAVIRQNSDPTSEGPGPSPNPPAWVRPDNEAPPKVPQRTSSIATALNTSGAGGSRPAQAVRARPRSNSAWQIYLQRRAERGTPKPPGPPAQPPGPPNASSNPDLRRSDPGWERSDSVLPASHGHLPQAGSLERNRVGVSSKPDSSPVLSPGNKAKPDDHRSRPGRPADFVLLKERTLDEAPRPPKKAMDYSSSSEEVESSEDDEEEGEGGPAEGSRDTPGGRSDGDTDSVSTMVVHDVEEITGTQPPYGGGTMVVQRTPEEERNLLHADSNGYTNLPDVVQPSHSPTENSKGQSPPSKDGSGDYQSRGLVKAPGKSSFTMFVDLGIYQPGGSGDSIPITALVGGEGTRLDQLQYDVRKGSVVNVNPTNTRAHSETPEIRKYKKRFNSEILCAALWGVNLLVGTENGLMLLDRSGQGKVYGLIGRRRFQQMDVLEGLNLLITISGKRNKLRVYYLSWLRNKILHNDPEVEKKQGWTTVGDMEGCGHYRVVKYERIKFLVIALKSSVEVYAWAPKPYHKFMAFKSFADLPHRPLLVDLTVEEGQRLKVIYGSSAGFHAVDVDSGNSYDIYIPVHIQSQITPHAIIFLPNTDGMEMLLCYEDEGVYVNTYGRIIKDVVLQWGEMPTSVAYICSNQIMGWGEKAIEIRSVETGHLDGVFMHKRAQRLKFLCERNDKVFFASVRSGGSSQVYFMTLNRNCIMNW
Assay [6] shares this target. The note with it: at 10 µM.
The target of assay [7] is T1, Dual specificity mitogen-activated protein kinase kinase 6 (Homo sapiens) (UniProt P52564).
T1 sequence (whole entry): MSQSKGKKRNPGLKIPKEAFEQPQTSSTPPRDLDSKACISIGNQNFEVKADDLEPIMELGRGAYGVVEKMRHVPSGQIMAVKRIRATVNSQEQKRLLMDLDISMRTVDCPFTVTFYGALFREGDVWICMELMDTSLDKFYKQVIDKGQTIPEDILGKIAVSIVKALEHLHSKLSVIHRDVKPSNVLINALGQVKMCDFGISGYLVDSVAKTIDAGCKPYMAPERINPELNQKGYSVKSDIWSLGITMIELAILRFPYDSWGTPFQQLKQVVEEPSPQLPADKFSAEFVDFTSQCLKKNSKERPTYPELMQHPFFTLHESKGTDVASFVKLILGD
To be noted: at 1 µM.

In assay [8] the target is T1, Dual specificity mitogen-activated protein kinase kinase 6 (Homo sapiens). To be noted: at 10 µM.
Assay [9] concerns the target T2, Dual specificity mitogen-activated protein kinase kinase 7 (Homo sapiens) (UniProt O14733).
T2 sequence (whole entry): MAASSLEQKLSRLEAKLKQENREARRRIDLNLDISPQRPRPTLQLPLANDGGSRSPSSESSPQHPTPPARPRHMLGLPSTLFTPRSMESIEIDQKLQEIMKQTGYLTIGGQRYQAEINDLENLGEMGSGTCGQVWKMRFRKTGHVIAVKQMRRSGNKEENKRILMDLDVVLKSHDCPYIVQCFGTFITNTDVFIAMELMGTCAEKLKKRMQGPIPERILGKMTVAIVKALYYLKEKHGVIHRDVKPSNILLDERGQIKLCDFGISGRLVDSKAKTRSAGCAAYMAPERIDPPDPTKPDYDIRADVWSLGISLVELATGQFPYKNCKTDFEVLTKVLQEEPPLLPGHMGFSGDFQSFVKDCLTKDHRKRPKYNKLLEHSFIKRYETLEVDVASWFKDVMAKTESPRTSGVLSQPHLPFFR
The note with it: at 1 µM.

For assay [10], the target named is T2, Dual specificity mitogen-activated protein kinase kinase 7 (Homo sapiens). The note with it: at 10 µM.
In assay [11] the target is Myosin light chain kinase, smooth muscle (Homo sapiens) (UniProt Q15746). The note with it: at 1 µM.
For assay [12] the target is unchanged. To be noted: at 10 µM.
The target of assay [13] is Mitogen-activated protein kinase kinase kinase 9 (Homo sapiens) (UniProt P80192). The note with it: at 1 µM.
Mitogen-activated protein kinase kinase kinase 9 (Homo sapiens), sequence (P80192 whole entry, looked up): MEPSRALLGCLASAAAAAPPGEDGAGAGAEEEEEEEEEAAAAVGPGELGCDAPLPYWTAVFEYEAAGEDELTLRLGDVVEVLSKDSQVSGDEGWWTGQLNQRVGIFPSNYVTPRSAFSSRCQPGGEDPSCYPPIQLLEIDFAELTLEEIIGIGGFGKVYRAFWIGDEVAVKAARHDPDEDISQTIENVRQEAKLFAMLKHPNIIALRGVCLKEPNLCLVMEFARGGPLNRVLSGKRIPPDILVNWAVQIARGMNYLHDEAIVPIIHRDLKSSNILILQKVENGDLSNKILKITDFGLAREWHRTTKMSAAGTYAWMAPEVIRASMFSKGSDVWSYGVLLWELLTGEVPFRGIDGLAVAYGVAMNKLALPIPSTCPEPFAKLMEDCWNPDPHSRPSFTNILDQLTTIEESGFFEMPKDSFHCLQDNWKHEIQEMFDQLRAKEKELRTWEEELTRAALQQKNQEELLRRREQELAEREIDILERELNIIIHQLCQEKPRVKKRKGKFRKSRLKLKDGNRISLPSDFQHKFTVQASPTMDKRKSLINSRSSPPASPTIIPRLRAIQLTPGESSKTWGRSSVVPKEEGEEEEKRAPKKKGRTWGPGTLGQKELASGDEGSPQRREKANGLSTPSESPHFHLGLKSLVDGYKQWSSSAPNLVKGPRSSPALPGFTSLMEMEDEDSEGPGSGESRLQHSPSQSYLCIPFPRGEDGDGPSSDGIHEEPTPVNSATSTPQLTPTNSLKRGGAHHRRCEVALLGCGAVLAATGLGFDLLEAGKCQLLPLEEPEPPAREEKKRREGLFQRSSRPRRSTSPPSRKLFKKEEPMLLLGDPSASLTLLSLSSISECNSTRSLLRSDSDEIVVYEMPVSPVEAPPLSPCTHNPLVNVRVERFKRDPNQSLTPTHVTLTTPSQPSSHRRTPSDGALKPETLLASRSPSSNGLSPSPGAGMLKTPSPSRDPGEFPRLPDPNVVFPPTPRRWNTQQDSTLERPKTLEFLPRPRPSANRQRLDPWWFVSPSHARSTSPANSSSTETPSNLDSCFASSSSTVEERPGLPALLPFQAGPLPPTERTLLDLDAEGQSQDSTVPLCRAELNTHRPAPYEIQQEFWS
Assay [14] has the same target. To be noted: at 10 µM.
In assay [15] the target is Serine/threonine-protein kinase MRCK alpha (Homo sapiens) (UniProt Q5VT25). The note with it: at 1 µM.
Assay [16] shares this target. To be noted: at 10 µM.
Assay [17] deals with Serine/threonine-protein kinase MRCK beta (Homo sapiens) (UniProt Q9Y5S2). The note with it: at 1 µM.
Serine/threonine-protein kinase MRCK beta (Homo sapiens), sequence (Q9Y5S2 whole entry): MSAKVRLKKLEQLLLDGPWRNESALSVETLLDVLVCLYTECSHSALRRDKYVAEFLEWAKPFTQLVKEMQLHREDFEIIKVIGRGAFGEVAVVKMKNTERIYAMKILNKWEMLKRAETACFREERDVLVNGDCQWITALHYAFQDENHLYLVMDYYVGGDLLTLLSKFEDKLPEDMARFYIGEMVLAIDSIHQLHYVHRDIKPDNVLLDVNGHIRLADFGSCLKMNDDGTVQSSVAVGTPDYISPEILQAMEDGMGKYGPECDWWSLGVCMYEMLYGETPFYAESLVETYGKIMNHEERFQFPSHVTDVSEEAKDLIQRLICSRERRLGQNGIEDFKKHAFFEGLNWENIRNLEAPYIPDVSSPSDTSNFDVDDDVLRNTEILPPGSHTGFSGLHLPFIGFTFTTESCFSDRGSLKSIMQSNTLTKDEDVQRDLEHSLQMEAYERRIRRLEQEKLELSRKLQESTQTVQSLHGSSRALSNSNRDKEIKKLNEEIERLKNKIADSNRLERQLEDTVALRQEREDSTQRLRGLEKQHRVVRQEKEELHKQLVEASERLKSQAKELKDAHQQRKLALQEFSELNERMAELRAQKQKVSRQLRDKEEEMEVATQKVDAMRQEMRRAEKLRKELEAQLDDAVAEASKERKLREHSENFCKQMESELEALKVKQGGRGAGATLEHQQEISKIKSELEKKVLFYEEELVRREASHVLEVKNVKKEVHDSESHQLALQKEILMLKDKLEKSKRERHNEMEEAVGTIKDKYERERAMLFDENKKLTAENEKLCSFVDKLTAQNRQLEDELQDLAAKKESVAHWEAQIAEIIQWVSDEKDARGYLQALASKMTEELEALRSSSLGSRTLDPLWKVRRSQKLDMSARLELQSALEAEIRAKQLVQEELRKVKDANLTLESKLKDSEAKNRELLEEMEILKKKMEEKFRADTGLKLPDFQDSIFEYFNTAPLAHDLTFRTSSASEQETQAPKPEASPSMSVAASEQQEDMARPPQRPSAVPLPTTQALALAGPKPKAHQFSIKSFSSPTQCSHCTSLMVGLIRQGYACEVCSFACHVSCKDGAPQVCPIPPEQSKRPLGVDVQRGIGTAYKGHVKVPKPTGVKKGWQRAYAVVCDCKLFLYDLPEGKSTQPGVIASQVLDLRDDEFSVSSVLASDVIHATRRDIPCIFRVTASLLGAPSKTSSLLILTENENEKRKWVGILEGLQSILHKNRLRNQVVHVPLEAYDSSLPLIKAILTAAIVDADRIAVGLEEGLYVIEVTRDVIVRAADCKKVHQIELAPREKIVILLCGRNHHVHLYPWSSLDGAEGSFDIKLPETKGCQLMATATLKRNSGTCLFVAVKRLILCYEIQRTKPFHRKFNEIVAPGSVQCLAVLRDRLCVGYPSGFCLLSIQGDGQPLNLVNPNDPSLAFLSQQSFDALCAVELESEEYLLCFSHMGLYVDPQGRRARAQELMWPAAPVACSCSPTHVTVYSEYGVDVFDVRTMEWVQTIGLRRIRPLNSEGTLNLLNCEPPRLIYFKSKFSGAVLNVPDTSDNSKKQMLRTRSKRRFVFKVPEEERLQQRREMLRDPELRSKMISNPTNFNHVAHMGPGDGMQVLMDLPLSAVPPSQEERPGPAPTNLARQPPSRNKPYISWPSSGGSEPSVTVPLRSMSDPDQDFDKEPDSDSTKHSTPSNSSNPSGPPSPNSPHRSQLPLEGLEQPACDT
For assay [18] the target is unchanged. The note with it: at 10 µM.
In assay [19] the target is Ribosomal protein S6 kinase alpha-5 (Homo sapiens) (UniProt O75582). To be noted: at 1 µM.
Ribosomal protein S6 kinase alpha-5 (Homo sapiens), sequence (O75582 whole entry, looked up): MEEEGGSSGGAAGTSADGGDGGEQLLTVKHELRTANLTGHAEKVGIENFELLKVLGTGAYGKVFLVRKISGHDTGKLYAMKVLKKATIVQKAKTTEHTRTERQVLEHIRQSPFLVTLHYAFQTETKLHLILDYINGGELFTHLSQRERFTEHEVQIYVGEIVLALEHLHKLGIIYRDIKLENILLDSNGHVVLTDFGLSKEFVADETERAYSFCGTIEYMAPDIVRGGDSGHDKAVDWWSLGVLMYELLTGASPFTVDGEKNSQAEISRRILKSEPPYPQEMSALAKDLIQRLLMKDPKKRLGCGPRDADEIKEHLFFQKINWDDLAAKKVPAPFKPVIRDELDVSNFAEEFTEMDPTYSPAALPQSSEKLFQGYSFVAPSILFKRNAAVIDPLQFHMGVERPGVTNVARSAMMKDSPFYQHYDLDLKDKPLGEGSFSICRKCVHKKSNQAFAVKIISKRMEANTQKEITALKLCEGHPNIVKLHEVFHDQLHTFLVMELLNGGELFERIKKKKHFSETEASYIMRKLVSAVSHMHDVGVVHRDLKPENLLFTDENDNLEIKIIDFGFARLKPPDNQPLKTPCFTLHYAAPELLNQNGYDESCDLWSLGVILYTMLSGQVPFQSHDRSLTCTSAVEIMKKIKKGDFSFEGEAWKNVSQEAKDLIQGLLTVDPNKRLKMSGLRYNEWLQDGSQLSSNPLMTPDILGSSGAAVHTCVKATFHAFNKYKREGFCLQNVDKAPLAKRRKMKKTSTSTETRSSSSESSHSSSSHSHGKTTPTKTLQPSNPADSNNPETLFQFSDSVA
For assay [20] the target is unchanged. The note with it: at 10 µM.

`O=c1[nH]c2ccccc2n1C1CCN(Cc2ccc(-c3nc4cc5[nH]cnc5cc4nc3-c3ccccc3)cc2)CC1`: the residual activity worked out at 127% in assay [1]; 62% in assay [2]; 94% in assay [3]; 65% in [4]; 97% in assay [5]; 80% in [6]. The residual activity in assay [7] worked out at 80%; in assay [8], 90%; in assay [9], 112%; in assay [10], 112%; in assay [11], 76%; in assay [12] it was 4%. The residual activity worked out at 98% in assay [13]; 100% in assay [14]; 122% in assay [15]; 128% in assay [16]; 96% in assay [17]; 82% in assay [18]. Further, the residual activity in [19] is 132%; in assay [20] it was 106%.

In the case of `COC(=O)[C@@]1(O)C[C@H]2O[C@]1(C)n1c3ccccc3c3c4c(c5c6ccccc6n2c5c31)C(=O)NC4`, the residual activity is 1% in assay [3]; -1% in assay [4]; 0% in assay [5]; 1% in assay [6]; 7% in assay [9]; 0% in [10]. For the same compound, the residual activity in [11] was found to be 1%; in [12], 2%; in [13], 1%; in [14] it was 0%; in assay [15] it was 71%; in [16], 23%. The residual activity in assay [17] was 33%; in assay [18], 5%; in [19], 5%; in assay [20] it was 0%.

For `N/C(=N\[N+](=O)[O-])N/N=C\c1ccc(-c2cccc([N+](=O)[O-])c2)o1`, the residual activity came out at 92% in assay [3]; 85% in [4]; 99% in assay [5]; 78% in [6]; 88% in assay [7]; 83% in assay [8].

`O=C1Nc2ccc3ncsc3c2/C1=C/c1c[nH]cn1`: the residual activity in assay [1] stood at 15%; in assay [2], 1%; in assay [3], 6%; in assay [4] it was 1%; in assay [5], 27%; in assay [6], 6%. Also, the residual activity was -1% in assay [7]; 1% in assay [8]; 43% in [9]; 12% in assay [10]; 25% in assay [11]; 11% in [12]. In addition, the residual activity in assay [13] is 9%; in assay [14], 2%; in assay [15] it was 104%; in assay [16], 90%; in assay [17], 75%; in assay [18], 49%. For the same compound, the residual activity in assay [19] was found to be 43%; in assay [20], 7%.

As to `O=C1NC(=O)c2c1c1c3ccccc3n3c1c1c2c2ccccc2n1C1CCC3O1`, the residual activity in assay [1] was found to be 40%; in assay [2], 51%; in [3] it was 55%; in assay [4], 72%; in assay [5], 86%; in assay [6], 71%. Further, the residual activity in assay [7] came to 27%; in assay [8] it was 10%; in [9], 100%; in assay [10] it was 98%; in assay [11] it was 90%; in assay [12] it was 65%. In addition, the residual activity came to 1% in assay [13], 2% in assay [14], 41% in assay [19] and 33% in assay [20].

Regarding `CC(C)(C)c1cc(C=C(C#N)C#N)cc(Br)c1O`, the residual activity in assay [1] is 113%; in [2] it was 96%; in assay [5], 122%; in [6], 113%; in assay [8], 115%; in [10], 102%. Moreover, the residual activity in assay [13] is 104%; in assay [14], 97%; in assay [15], 108%; in assay [17], 115%; in assay [19], 122%; in assay [20], 97%.

For `COc1ccc2c(c[n+](C)c3c4cc5c(cc4ccc23)OCO5)c1OC`, the residual activity stood at 125% in assay [1]; 119% in assay [2]; 84% in assay [3]; 31% in assay [4]; 97% in [5]; 75% in assay [6]. For the same compound, the residual activity in assay [8] is 130%; in assay [9], 110%; in assay [10], 71%; in assay [11], 78%; in assay [14], 81%; in assay [15], 85%. Moreover, the residual activity stood at 84% in assay [16], 90% in assay [17] and 81% in assay [18].

Consider `O=[N+]([O-])/C=C/c1ccc2c(c1)OCO2`, for which the residual activity in [1] stood at 127%; in assay [2], 120%; in [3] it was 78%; in assay [4], 84%; in assay [5] it was 97%; in assay [6], 82%. The residual activity in assay [7] was 85%; in assay [8], 103%; in [9] it was 112%; in assay [10], 84%; in [11], 89%; in [12], 82%. Besides, the residual activity in assay [13] worked out at 100%; in assay [14], 111%; in assay [15] it was 106%; in [16], 100%; in [17], 83%; in assay [18], 89%. Moreover, the residual activity in assay [19] is 125%; in assay [20], 110%.

As to `CCc1nc(-c2ccc(OC)cc2)[nH]c1-c1ccncc1`, the residual activity came to 65% in [4]; 115% in [15]; 114% in [16]; 108% in [19]; 112% in assay [20].
